Screening data deposited in PubChem by National Center for Advancing Translational Sciences (NCATS).
The list is not random: actives were taken first. Their share in the collection is about 2.9%.
EPAC1 ag val = validation of human EPAC1 agonists; O95398; EPAC1 Rap1b BODIPY-GDP exchange, fluorescence; Potency, µM, inactives show max response, positive = active, hits mostly activators; actives 1% (n = 16,000); also: nearly all actives have a fitted effect of over 70% in size
EPAC2 ant val = human EPAC2 antagonism, validation. EPAC2 Rap1B BODIPY-GDP exchange, fluorescence. Potency, µM (highest dose often 112 µM), without a hit: at the top dose activity, negative = inhibition, actives largely listed as inhibitors. Q8WZA2. AID 1645886. actives 1.7% (n = 16,000);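 also: 100% = activation by cAMP agonist control; nearly all actives have a fitted effect of over 40% in size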
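Fluorescent exchange read-out: 100 nM EPAC2 with 250 nM RAP1B–BODIPY-GDP and 50 uM GDP; BODIPY-GDP release lowers fluorescence. Read at 480/540 nm every 5 min for 30 min at room temperature; normalized to 6.5 mM cAMP.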
Numbers without * were called inactive; i = inactive; ? = inconclusive; ! = a repeat was not active; [ ] = another dose, or the depositor's remark. Calls follow the shape of the dose curve; as a rule, active = well fitted curve in the direction sought with a large enough effect; inconclusive = small, poorly fitted or top-dose-only effect, or another doubt; inactive = no such curve, though single readings can be large; an effect the other way counts as inactive or inconclusive. Unless noted, % is scaled to controls: 0 for no effect and ±100 for the full control effect; potency is read from the fitted curve at half-maximal effect.

SMILES	EPAC1 ag val	EPAC2 ant val
COc1ccc(C(=O)NCc2nc(-c3cccc(NC(=O)c4ccc(C)s4)c3)oc2C)cc1	2.0%	-0.7%
Cc1nc(CC(=O)NCC2Cc3cc(F)cc(-c4ccc(F)c(C)c4)c3O2)cs1 (stereo not given)	11.0%	-47.6%
Clc1ccc(C(Cn2ccnc2)OCc2c(Cl)cccc2Cl)c(Cl)c1 (stereo not given)	39.8µM*!	?
COc1cc(OC)c(OC)cc1CN1CCCC(n2cc(C(=O)N3CCCCC3)nn2)C1 (stereo not given)	-23.4%	11.6%
Oc1c(Cl)cc(Cl)cc1Sc1cc(Cl)cc(Cl)c1O	-9.0%	56.2µM*
CC(C)=CCc1c2c(c3occ(-c4ccc(O)c(O)c4)c(=O)c3c1O)C=CC(C)(C)O2	-151.2%	25.1µM*
Cc1cccc(N(C)C(=S)Oc2ccc3ccccc3c2)c1	112µM*!	-26.6%[56.6 µM]
CCc1cc(C(=O)NCC2Cc3cc(C)cc(-c4cc(C(C)=O)ccc4F)c3O2)n(C)n1 (stereo not given)	1.4%	?
CCN(CC)CCCC(C)Nc1cc(/C=C/c2ccccc2Cl)nc2cc(Cl)ccc12 (stereo not given)	18.9%	-4.3%
Fc1ccc(N2CCN(Cc3ccc4c(c3)CN(Cc3cccn3-c3cccnc3)CCO4)CC2)cc1	-0.2%	-19.6%
Nc1ncnc2c1nc(Br)n2[C@H]1O[C@H]2COP(=O)(O)O[C@H]2[C@@H]1O	1.12µM*	3.55µM*
CC(C)=CCc1c(O)cc2occ(-c3ccc4c(c3)OCO4)c(=O)c2c1O	?	-25.5%
C=C1C(=C/C=C2\CCC[C@]3(C)[C@@H]([C@H](C)/C=C/[C@@H](O)C4CC4)CC[C@@H]23)C[C@@H](O)C[C@@H]1O	15.7%	-29.5%
COC(=O)c1c(C)[nH]c(C)c1C(=O)c1ccccc1Cc1ccccc1	4.2%	79.4µM*!
Oc1ccc(/C=C/c2cc(O)cc(O)c2)cc1	?	50.1µM*!
COc1cccc2c1C(=O)c1c(O)c3c(c(O)c1C2=O)C[C@@](O)(C(=O)CO)C[C@@H]3O[C@H]1C[C@H](N)[C@H](O[C@@H]2CCCCO2)[C@H](C)O1	21.9%	135.7%
COC(=O)c1ccccc1NS(C)(=O)=O	-33.8%	?
Cc1cc(C)n(-c2cccc(C(=O)NCC3Cc4cccc(-c5ccccn5)c4O3)c2)n1 (stereo not given)	-0.2%	?
O=S(=O)(O)c1cc(I)c(O)c2ncccc12	13.2%	18.3%
COc1ccc(-c2nc3cc(F)ccc3cc2CN(C(=O)c2cccc(OC)c2)C2CC2)cc1	-1.1%	1.2%
CO[C@H]1[C@H](NC(=O)c2ccco2)c2ccccc2C12CCN(Cc1cc(Cl)ccc1O)CC2	19.2%	-33.2%
Cc1cc(C(=O)Nc2cccc(-c3nc(CNC(=O)c4sc(C)nc4C)c(C)o3)c2)c(C)o1	22.3%	-3.1%
O=C(Oc1ccccc1)N1CCC2(CCCN(c3cccc(-c4ccccc4)c3)C2)CC1	?	-19.3%
COc1ccc2cc(CCC(C)=O)ccc2c1	-37.0%	15.8µM*!
CN(C)c1ccc(/C=C/c2ccnc3c2ccc2c(/C=C/c4ccc(N(C)C)cc4)ccnc23)cc1	-5.3%	?
SMILES	EPAC1 ag val	EPAC2 ant val
COc1ccc(/C=C/C(=O)c2cc(O)ccc2O)cc1	9.4%	?
C=C1CCC(O)C/C1=C\C=C1/CCCC2(C)C1CCC2C(C)/C=C/C(C)C(C)C (stereo not given)	-72.0%	50.1µM*
COc1cc(=O)n2c(c1C(=O)NCc1ccco1)CCN(C(=O)c1c(F)ccc(F)c1F)CC2	-10.7%	-13.6%
Cc1c(C(=O)NCC2(N3CCOCC3)CCCC2)cnn1-c1nccc(-c2ccccc2F)n1	1.1%	2.8%
NC(=NCCCCCCN=C(N)/N=C(\N)Nc1ccc(Cl)cc1)/N=C(\N)Nc1ccc(Cl)cc1	-12.7%	79.4µM*!
Nc1ncnc2c1nc(Br)n2[C@@H]1O[C@H]2COP(=O)(O)O[C@@H]2[C@@H]1O	?	1.26µM*
Cc1cc(-c2ccc(N=Nc3c(S(=O)(=O)O)cc4cc(S(=O)(=O)O)cc(N)c4c3O)c(C)c2)ccc1N=Nc1c(S(=O)(=O)O)cc2cc(S(=O)(=O)O)cc(N)c2c1O	-31.0%	50.1µM*
N[C@@H](Cc1ccc(O)c(O)c1)C(=O)O	-0.6%	1.0%
CC(C)CCC[C@@H](C)[C@H]1CC(=O)C2=C3CC[C@H]4C[C@@H](O)CC[C@]4(C)[C@H]3CC[C@@]21C	-31.7%	5.4%
COc1cc(O)c(C(=O)/C=C/c2ccc(OC)c(O)c2)c(OC)c1	100µM*	-26.6%
CCN(CC)CCCC(C)Nc1c2ccc(Cl)cc2nc2ccc(OC)cc12 (stereo not given)	112µM*!	5.6%
CCCCN(CCCC)c1ccc(/C=C/c2ccnc3ccccc23)cc1	112µM*	130.0%
CC(=O)[C@]1(O)Cc2c(O)c3c(c(O)c2[C@@H](O[C@H]2C[C@H](N)[C@H](O)[C@H](C)O2)C1)C(=O)c1ccccc1C3=O	39.8µM*	i
CON=C1C[C@]2(C[C@@H]3C[C@@H](C/C=C(\C)C[C@@H](C)/C=C/C=C4\CO[C@@H]5[C@H](O)C(C)=C[C@@H](C(=O)O3)[C@]45O)O2)O[C@H](/C(C)=C/C(C)C)[C@H]1C	-227.0%	?
O=C(NCCN1CCOCC1)c1cnn(-c2nccc(-c3cc4ccccc4o3)n2)c1C1CC1	10.5%	12.1%
O=C(c1ccco1)N1CCC2(CC1)CN(c1ccc(-c3ccccc3)cc1)C2	?	-23.6%
COc1ccc(C(C)=O)cc1	13.6%	-28.8%
CC(=O)N(Cc1ccc2c(c1)OCO2)Cc1cc2ccc(C)cc2nc1-c1cccc(C)c1	5.6%	?
CC(=O)N1CCC[C@H]1C(=O)NCC1Cc2cc(-c3cccc(OC(F)(F)F)c3)ccc2O1 (stereo not given in full)	3.7%	70.8µM*
COc1ccc(C(=O)c2ccccc2O)c(O)c1	-3.9%	44.7µM*!
COc1ccc(C(=O)N2CCC3(CC2)CN(c2ccncc2)C3)cc1	100µM*	-29.7%
CC(C)N=C(N)/N=C(\N)Nc1ccc(Cl)cc1	-16.7%	-10.1%[56.6 µM]
COC(=O)c1c(OCc2cccnc2)cc(=O)n2c1CCN(Cc1cc3c(cc1Cl)OCO3)CC2	3.0%	-1.7%
C=CS(=O)(=O)O	10.9%	52.8%
Nc1ncnc2c1nc(Br)n2C1CC(O)C(CO)O1 (stereo not given)	-3.2%	-5.9%
SMILES	EPAC1 ag val	EPAC2 ant val
Cc1cc(N(C)C)cc(C)c1/C=C/c1ccnc2ccccc12	100µM*	-23.4%
CN(C)C(=O)[C@@H]1C[C@@H](Sc2nc3ccccc3[nH]2)CN1Cc1ccnc2ccccc12	-7.1%	?
CCCCCCCCCCCCCCCCCCN(CCCCCCCCCCCCCCCCCC)c1ccc(/C=C/c2ccnc3ccccc23)cc1	-16.9%	-27.0%
CC1(C)Oc2ccc3ccc(=O)oc3c2CC1=O	-33.5%	13.0%
O=C([C@@H]1C[C@@H](Sc2nc3ccccc3[nH]2)CN1Cc1ccc(Cl)cc1)N1CCN(c2ccccc2F)CC1	0.1%	-2.4%
CC(=O)N1CCC2(CCCN(c3cccc(-c4ccccc4)c3)C2)CC1	100µM*	44.7µM*
COc1ccc2cc(CNC3CCS(=O)(=O)C3)c(-c3ccc(OC)c(OC)c3)nc2c1 (stereo not given)	4.2%	-7.7%
CN(C)c1ccc(/C=C/c2cc(N(C)C)nc3ccccc23)cc1	-14.8%	?
C(=C\c1ccnc2ccccc12)/c1ccnc2ccccc12	-89.6%	-34.3%
CC(=O)c1ccc2oc3ccccc3c(=O)c2c1	2.2%	17.8%
